IP6K1 inh – inhibitors of human IP6K1; IP6K1 kinase, ADP-Glo luminescence, 2 h; active compounds read low; Q92551; activity change, % (series mostly up to about 58 µM); 0.81% of 140,000 active; in the data active = activity change below about -25%
Target sequence (Q92551 whole entry, looked up): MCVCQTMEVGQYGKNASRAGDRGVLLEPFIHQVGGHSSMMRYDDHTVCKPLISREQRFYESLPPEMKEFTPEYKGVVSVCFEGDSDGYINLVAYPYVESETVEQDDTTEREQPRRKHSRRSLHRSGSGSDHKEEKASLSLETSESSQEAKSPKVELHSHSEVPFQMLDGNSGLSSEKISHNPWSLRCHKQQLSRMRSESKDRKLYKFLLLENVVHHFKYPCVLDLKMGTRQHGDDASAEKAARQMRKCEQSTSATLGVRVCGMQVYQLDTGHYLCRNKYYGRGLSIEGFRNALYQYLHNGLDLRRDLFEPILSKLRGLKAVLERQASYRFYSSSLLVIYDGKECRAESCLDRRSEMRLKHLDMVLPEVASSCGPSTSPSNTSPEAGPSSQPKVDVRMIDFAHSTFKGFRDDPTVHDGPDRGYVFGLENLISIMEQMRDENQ
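ADP-Glo luminescence measures ADP made by human IP6K1 during a 2 h RT reaction with ATP/IP6 (mix at 1.3 mM/130 uM); top library doses 57.5 and 19.1 uM final.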
KDM5B inh – KDM5B demethylase inhibition | 2.6% of 220,000 active | Q9UGL1 | KDM5B demethylase, FDH-coupled NADH fluorescence (FDH is formaldehyde dehydrogenase) | Potency, µM (series often up to 57.7 µM), usual class: inhibitors; also: nearly all actives have a fitted effect of over 70% in size
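Here, H3K4me3 peptide (12.5 µM in substrate mix) is demethylated by KDM5BΔAP, 200 nM final, after 10 min compound exposure. Formaldehyde product is coupled through FDH (0.25 U/mL in mix) to NADH fluorescence; 30-min ΔRFU feeds dose-response curves.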
SNCA expr inhib – SNCA gene expression inhibition | HEK-293 SNCA-luciferase knock-in, luminescence, 24 h | Potency, µM (highest dose often 57.2 µM), most hits filed as inhibitors | 0.17% of 140,000 active; also: nearly all actives have a fitted effect of over 45% in size
HEK293 viab – counter-screen for SNCA expression inhibitors: cell viability; Potency, µM (top dose mostly 57.1 µM), most hits filed as cytotoxic; AID 1671193; HEK-293-SNCA-luc viability, GF-AFC fluorescence, 24 h; 0.12% of 150,000 active; also: nearly all actives have a fitted effect of over 30% in size
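HEK-293-SNCA-luc cells (1500/well) plated 24 h, then exposed 24 h to a dilution series; GF-AFC added 30 min at 37C, fluorescence 405/540 nm; normalised to medium-only and DMSO wells, Hill fit.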
Hits are given with their value; ! = not confirmed by another sample; [ ] = another dose, or the depositor's remark. Most compounds without a hit are left out; they make up all but 3% or so of the library. Unless noted, calls follow the shape of the dose curve; as a rule, active = well fitted curve in the direction sought with a large enough effect; inconclusive = small, poorly fitted or top-dose-only effect, or another doubt; inactive = no such curve, though single readings can be large; an effect the other way counts as inactive or inconclusive.

`CCS(=O)(=O)c1oc(-c2ccc(F)cc2)nc1S(=O)(=O)c1ccccc1` gave IP6K1 inh inactive, KDM5B inh inconclusive, SNCA expr inhib inconclusive and HEK293 viab 7.9µM.
Cc1ccc(C(=O)NCC(=O)N2CCN(c3ccccn3)CC2)cc1 was read as IP6K1 inh inactive, KDM5B inh 28µM, SNCA expr inhib inactive and HEK293 viab inactive.
For COC(=O)[C@@H]1Cc2c([nH]c3ccccc23)[C@H]2C[C@@H](NCc3cccnc3)C[C@@H](c3ccc(F)c(F)c3)N21 the results were IP6K1 inh inactive, KDM5B inh 25µM, SNCA expr inhib inactive and HEK293 viab inactive.
CNC(=O)c1cc(-c2cccc(NC(C)=O)c2)cc2c1OCCN2Cc1cccnc1 was read as IP6K1 inh inactive, KDM5B inh inconclusive, SNCA expr inhib inactive and HEK293 viab inactive.
Screening CCOc1cccc(-c2noc(-c3nnn4c3COC(c3ccc(Cl)cc3)C4)n2)c1 (stereo not drawn) returned IP6K1 inh inactive, KDM5B inh 22.4µM, SNCA expr inhib inconclusive and HEK293 viab inactive.
COc1ccc(C(=O)N2CCC(Cc3nc(C(C)C)no3)CC2)cc1OC was read as IP6K1 inh inactive, KDM5B inh inactive, SNCA expr inhib inactive and HEK293 viab inactive.
`O=C(Nc1ccnn1Cc1ccccc1)c1cc(=O)c2cc(Cl)ccc2o1` gave KDM5B inh inactive.
`O=C1COc2ccc(-c3ccoc3)nc2CN1Cc1ccccc1` gave IP6K1 inh inactive, KDM5B inh 31.6µM, SNCA expr inhib inconclusive and HEK293 viab inconclusive.
Screening Cc1ccc(C(=O)N[C@H]2CO[C@H]3[C@@H]2OC[C@@H]3Nc2nccc(-c3cccs3)n2)cc1 returned IP6K1 inh inactive, KDM5B inh inconclusive, SNCA expr inhib inactive and HEK293 viab inactive.
Screening Cc1ccc(NC(=O)c2cc3c(N4CCSCC4)nc(C)cn3n2)cc1 returned IP6K1 inh inactive, KDM5B inh 35µM, SNCA expr inhib inactive and HEK293 viab inactive.
COC(=O)CNC(=O)c1cc(-c2ccc(Cl)nc2)nc2c1cnn2C was read as IP6K1 inh inactive, KDM5B inh 79.4µM, SNCA expr inhib inactive and HEK293 viab inactive.
For O=C(Nc1ccc(Cl)cc1)N1CCN(Cc2ccccc2-c2cccnc2)CC1 the results were IP6K1 inh inactive, SNCA expr inhib inactive and HEK293 viab inactive[12.5 µM].
CCC(=O)Nc1ccc(C2(C(=O)N3CCN(c4ccccn4)CC3)CCCCC2)cc1 was read as IP6K1 inh inactive, KDM5B inh inconclusive, SNCA expr inhib inactive and HEK293 viab inactive.
`O=C(N[C@@H]1CCOC[C@H]1OCCO)c1cccc(-c2ccco2)c1` gave IP6K1 inh inactive, KDM5B inh 28.2µM, SNCA expr inhib inactive and HEK293 viab inactive.
Screening CCn1c(=O)c2ccnn2c2ccc(C(=O)Nc3ccc(C)c(F)c3)cc21 returned IP6K1 inh inactive, KDM5B inh 8.9µM, SNCA expr inhib inactive and HEK293 viab inactive.
`COCCn1ccc2c(C3=CCOCC3)nc(-c3cccc(NC(C)=O)c3)cc21` gave IP6K1 inh inactive, KDM5B inh 35µM, SNCA expr inhib inactive and HEK293 viab inactive.
Cc1nccn1CCCC(=O)N[C@@H]1CCOC[C@H]1OCC(=O)O was read as IP6K1 inh inactive, KDM5B inh inactive, SNCA expr inhib inactive and HEK293 viab inactive.
For CN(C)C[C@@H]1CN(c2ncccn2)C[C@H]1NC(=O)c1nn(C)c2ccccc12 the results were IP6K1 inh inactive, KDM5B inh 31.6µM, SNCA expr inhib inactive and HEK293 viab inactive.
For Cc1cn2nc(C(=O)Nc3cccc(F)c3C)cc2c(N(C)Cc2ccccc2)n1 the results were IP6K1 inh inactive, KDM5B inh 28.2µM, SNCA expr inhib inactive and HEK293 viab inactive.
Screening C#CCN[C@H]1C[C@@H]2c3[nH]c4ccccc4c3C[C@@H](C(=O)OC)N2[C@H](c2ccc(F)cc2)C1 returned IP6K1 inh inactive, KDM5B inh 40µM, SNCA expr inhib inconclusive and HEK293 viab inconclusive.
For COc1ccc(CN2CCn3c(nn(-c4ccc([N+](=O)[O-])cc4)c3=O)C2)cc1 the results were IP6K1 inh inactive, KDM5B inh 32µM, SNCA expr inhib inactive and HEK293 viab inactive.
`Cc1cc(Cl)ccc1S(=O)(=O)Nc1cccc(NC(N)=O)c1` gave KDM5B inh inactive.
`COC(=O)c1cc(C(=O)OCCCC(=O)c2ccc(F)cc2)cc([N+](=O)[O-])c1` gave KDM5B inh inactive.
COc1cccc([S+](=O)([O-])N2CCCC3(COc4ccccc4C(=O)N3)C2)c1 (stereo not drawn) was read as IP6K1 inh inactive, KDM5B inh 25µM, SNCA expr inhib inactive and HEK293 viab inactive.
`CCOC(=O)c1ccc(NC(=O)CC2CCCCC2)cc1` gave KDM5B inh inactive.
CN(CC(=O)N1CCc2nc3cc(-c4ccccc4)[nH]n3c(=O)c2C1)S(=O)(=O)c1cccs1 was read as IP6K1 inh inactive, KDM5B inh inconclusive, SNCA expr inhib inactive and HEK293 viab inactive.
O=C(NCc1nnc2c(-c3nc(C4CC4)no3)cccn12)c1cccc(F)c1 was read as IP6K1 inh inactive, KDM5B inh 25µM, SNCA expr inhib inactive and HEK293 viab inactive.
Screening Cc1ccc2nc(/C=C/c3ccc([N+](=O)[O-])cc3)ccc2c1 returned KDM5B inh inactive.
Screening CC(C)NC(=O)c1nc(-c2cccc(C(F)(F)F)c2)c2ccccn12 returned IP6K1 inh inactive, KDM5B inh inconclusive, SNCA expr inhib inactive and HEK293 viab inactive.
Screening CCn1c(=O)n(CCC(=O)N(C)CC(=O)Nc2ccccc2Br)c2ccccc21 returned KDM5B inh inactive.
CC(C)(C)OC(=O)N1CCN(C(C(=O)O)c2c[nH]c3ccccc23)CC1 (stereo not drawn) was read as KDM5B inh inactive.
COCc1nc2nc(-c3ccccc3)c(-c3ccc(OC)cc3)cc2n1C was read as IP6K1 inh inactive, KDM5B inh 32µM, SNCA expr inhib inactive and HEK293 viab inactive.
Cc1ccc(C)c(CN2CCN(c3nc4c(c(=O)[nH]c(=O)n4C)n3Cc3ccccc3F)CC2)c1 was read as KDM5B inh inactive.
Screening Cc1nc(-c2cccs2)c(CC(=O)N2CCc3ccccc3C2)s1 returned KDM5B inh inactive.
`Cc1ccc(C2c3c(oc4ccccc4c3=O)C(=O)N2c2nnc(C)s2)cc1` (stereo not drawn) gave IP6K1 inh inactive, KDM5B inh inactive, SNCA expr inhib inactive and HEK293 viab inactive.
Cn1cccc1C(=O)N1CC(Oc2cccc(-c3nc(-c4ccccc4)no3)c2)C1 was read as IP6K1 inh inactive, KDM5B inh 32µM, SNCA expr inhib inactive and HEK293 viab inactive.
Screening Cn1ccnc1-c1ccc(N2CCC(CO)(CCOc3ccccc3)CC2)nn1 returned IP6K1 inh inactive, KDM5B inh 28.2µM, SNCA expr inhib inactive and HEK293 viab inactive.
`CC1=C(CO)C(=O)O[C@@H]([C@@H](C)[C@H]2CC[C@H]3[C@@H]4C[C@H]5O[C@]56[C@@H](O)C=CC(=O)[C@]6(C)[C@@H]4CC[C@]23C)C1` gave SNCA expr inhib 3.04µM and HEK293 viab 6.81µM.
Screening CCC(CC)NC(=O)c1ccc2nccn2c1 returned IP6K1 inh inactive, SNCA expr inhib inactive and HEK293 viab inactive.
`Cc1ccc(C(=O)NC2CCN(c3nc4ncccc4o3)CC2)cc1` gave IP6K1 inh inactive, KDM5B inh 35µM, SNCA expr inhib inactive and HEK293 viab inconclusive.
`C[n+]1cc2c3c(ccc2c2ccc4cc5c(cc4c21)OCO5)OCO3` gave IP6K1 inh inactive, SNCA expr inhib inconclusive and HEK293 viab 13µM!.
COc1cc2c(cc1OC)C(C[C@H]1CN(C(=O)c3ccco3)CC[C@H]1CC(=O)O)=NCC2 was read as IP6K1 inh inactive, KDM5B inh 28.2µM, SNCA expr inhib inactive and HEK293 viab inactive.
